Assay results published in PubChem BioAssay (NCATS).
Results filed as inconclusive are left out. Active and inactive are the calls of the source. Calls follow the shape of the dose curve; as a rule, active = well fitted curve in the direction sought with a large enough effect; inconclusive = small, poorly fitted or top-dose-only effect, or another doubt; inactive = no such curve, though single readings can be large; an effect the other way counts as inactive or inconclusive.

Key:
CRL-7250 = normal cell line; test: Cytotoxic Profiling of Annotated Libraries Using Quantitative High-Throughput Screening (AID 1296008); conditions: Five cell lines viability, CellTiter-Glo ATP luminescence, 48-72 h; max response: active compounds read low; also: nearly all actives have a fitted effect of over 60% in size; as to max response: % is scaled to controls: 0 for no effect and ±100 for the full control effect
Method in brief: (§1)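 Cytotoxicity was measured as CellTiter-Glo ATP luminescence, read after 10 min at room temperature. Compound treatment of the cells lasted 48 or 72 hr at 37 degrees Celsius in a qHTS format.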

HEK293 = test: as above; conditions: Five cell lines viability, CellTiter-Glo ATP luminescence, 48-72 h; max response: active compounds read low
Method in brief: as §1

HaCat [1] = test: as above; conditions: Five cell lines viability, CellTiter-Glo ATP luminescence, 48-72 h; max response: active compounds read low
Method in brief: as §1

KB-3-1 = test: as above; conditions: Five cell lines viability, CellTiter-Glo ATP luminescence, 48-72 h; max response: active compounds read low
Method in brief: as §1

NIH3T3 = test: as above; conditions: Five cell lines viability, CellTiter-Glo ATP luminescence, 48-72 h; max response: active compounds read low
Method in brief: as §1

HACAT [2] = test: qHTS assay to identify novel small-molecules to repurpose for Merkel cell carcinoma treatment (AID 1296009); conditions: MCC and control cell lines, CellTiter-Glo viability, 72 h; at 44.8 µM (top of the series) unless noted; also: nearly all actives have a fitted effect of over 60% in size
Method in brief: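 After compound transfer in DMSO, plates were kept 72 hr at 37 degree celsius. Luminescent ATP signal from CellTiter-Glo served as viability measure, normalized against DMSO and no-cell controls.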

C33A = test: Primary qHTS to identify gynecologic anti-cancer compounds using libraries of approved drugs and bioactive compounds (AID 1345084); conditions: Gynecologic cancer cell panel viability, ATPlite luminescence, 48 h; series mostly up to 57.5 µM; also: % is scaled to controls: 0 for no effect and ±100 for the full control effect; nearly all actives have a fitted effect of over 55% in size
Method in brief: (§2)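 Cells, 1,000 per well, were allowed to settle for 16 h at 37 C before compound addition. Five concentrations were tested for 48 h, and viability was read by ATPlite luminescence after 15 min at room temperature.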

CAOV3 = test: as above; conditions: Gynecologic cancer cell panel viability, ATPlite luminescence, 48 h; series mostly up to 57.5 µM
Method in brief: as §2

CASKI = test: as above; conditions: Gynecologic cancer cell panel viability, ATPlite luminescence, 48 h; series mostly up to 57.5 µM
Method in brief: as §2

Es-2 = test: as above; conditions: Gynecologic cancer cell panel viability, ATPlite luminescence, 48 h; series mostly up to 57.5 µM
Method in brief: as §2

HeLa = test: as above; conditions: Gynecologic cancer cell panel viability, ATPlite luminescence, 48 h; series mostly up to 57.5 µM
Method in brief: as §2

Hek293T = test: as above; conditions: Gynecologic cancer cell panel viability, ATPlite luminescence, 48 h, control line for the selectivity index; series mostly up to 57.5 µM
Method in brief: as §2

JEG-3 = test: as above; conditions: Gynecologic cancer cell panel viability, ATPlite luminescence, 48 h; series mostly up to 57.5 µM
Method in brief: as §2

OV90 = test: as above; conditions: Gynecologic cancer cell panel viability, ATPlite luminescence, 48 h; series mostly up to 57.5 µM
Method in brief: as §2

C/C=C(\C)C(=O)OC[C@H]1O[C@@H](O[C@H]2[C@@H](O[C@H]3O[C@H](CO)[C@@H](O)[C@H](O)[C@H]3O[C@@H]3O[C@H](CO)[C@@H](O)[C@H](O)[C@H]3O)O[C@H](COC(=O)/C(C)=C/C)[C@@H](O)[C@@H]2O)[C@H](O)[C@@H](O)[C@@H]1O
inactive: outcome (CRL-7250) | max response (HEK293) -5.43% | outcome (HaCat [1]) | max response (KB-3-1) -3.26% | max response (NIH3T3) 3.7% | outcome (HACAT [2]) inactive [at 9.27 µM] | activity change, negative = cytotoxicity (C33A) 7.95% [at 11.6 µM] | activity change, negative = cytotoxicity (CAOV3) 13.6% [at 11.6 µM] | activity change, negative = cytotoxicity (CASKI) -6.51% [at 11.6 µM] | activity change, negative = cytotoxicity (Es-2) -0.184% [at 11.6 µM] | activity change, negative = cytotoxicity (HeLa) -3.59% [at 11.6 µM] | activity change, negative = cytotoxicity (Hek293T) 2.97% [at 11.6 µM] | activity change, negative = cytotoxicity (JEG-3) -0.345% [at 11.6 µM] | activity change, negative = cytotoxicity (OV90) 4.16% [at 11.6 µM]

Oc1ccccc1-c1cc(-c2ccccc2F)[nH]n1
inactive: max response (CRL-7250) 3.55% | max response (HEK293) 4.01% | outcome (HaCat [1]) | max response (KB-3-1) -0.368% | max response (NIH3T3) 3.17% | outcome (HACAT [2]) | Potency (C33A) | Potency (CAOV3) | outcome (CASKI) | Potency (Es-2) | Potency (HeLa) | Potency (Hek293T) | Potency (JEG-3) | Potency (OV90)

NC(=O)NCCCC(NC(=O)Cc1ccccc1)C(=O)O (configuration not stated)
inactive: outcome (CRL-7250) | max response (HEK293) -0.44% | outcome (HaCat [1]) | max response (KB-3-1) 3.03% | max response (NIH3T3) 3.99% | outcome (HACAT [2]) | Potency (C33A) | Potency (CAOV3) | outcome (CASKI) | Potency (Es-2) | Potency (HeLa) | Potency (Hek293T) | Potency (JEG-3) | Potency (OV90)

COC1CC(O[C@H]2CC[C@@]3(C)C(=CC[C@]4(O)C3[C@H](O)[C@@H](O)[C@]3(C)[C@@H]([C@H](C)O)CC[C@@]34O)C2)OC(C)C1OC1CC(OC)C(OC2CC(OC)C(OC3OC(C)C(OC4OC(CO)C(O)C(O)C4O)C(OC)C3O)C(C)O2)C(C)O1 (some centres not stated)
inactive: max response (CRL-7250) -21.7% | max response (HEK293) -82.7% | outcome (HaCat [1]) | max response (KB-3-1) 2.22% | max response (NIH3T3) -54.6% | outcome (HACAT [2]) inactive [at 9.27 µM] | activity change, negative = cytotoxicity (C33A) 15.5% [at 11.6 µM] | activity change, negative = cytotoxicity (CAOV3) 14.6% [at 11.6 µM] | activity change, negative = cytotoxicity (CASKI) 17.9% [at 11.6 µM] | activity change, negative = cytotoxicity (Es-2) 5.18% [at 11.6 µM] | activity change, negative = cytotoxicity (HeLa) -0.017% [at 11.6 µM] | activity change, negative = cytotoxicity (Hek293T) 8.49% [at 11.6 µM] | activity change, negative = cytotoxicity (JEG-3) -0.832% [at 11.6 µM] | activity change, negative = cytotoxicity (OV90) -7.88% [at 11.6 µM]

NC(=O)c1ccc(F)c2c1C[C@@H](N(C1CCC1)C1CCC1)CO2
inactive: outcome (CRL-7250) | max response (HEK293) -5.17% | outcome (HaCat [1]) | max response (KB-3-1) 4.79% | max response (NIH3T3) 3.88% | outcome (HACAT [2]) | Potency (C33A) | Potency (CAOV3) | outcome (CASKI) | Potency (Es-2) | Potency (HeLa) | Potency (Hek293T) | Potency (JEG-3) | Potency (OV90)

COCC1OC(n2cnc3c(=O)[nH]cnc32)C(O)C1O (configuration not stated)
inactive: outcome (CRL-7250) | max response (HEK293) -3.16% | outcome (HaCat [1]) | max response (KB-3-1) 2.47% | max response (NIH3T3) -2.27% | outcome (HACAT [2]) | Potency (C33A) | Potency (CAOV3) | outcome (CASKI) | Potency (Es-2) | Potency (HeLa) | Potency (Hek293T) | Potency (JEG-3) | Potency (OV90)

C=C1C[C@]23C[C@@]1(O)CC[C@H]2[C@@]12C=C[C@H](O)[C@@](C)(C(=O)O1)[C@H]2[C@@H]3C(=O)O
inactive: max response (CRL-7250) 0.765% | max response (HEK293) -0.839% | outcome (HaCat [1]) | max response (KB-3-1) 7.38% | max response (NIH3T3) 2.3% | outcome (HACAT [2]) | Potency (C33A) | Potency (CAOV3) | outcome (CASKI) | Potency (Es-2) | Potency (HeLa) | Potency (Hek293T) | Potency (JEG-3) | Potency (OV90)

COc1cncc(C#Cc2ccccn2)c1
inactive: max response (CRL-7250) 4.39% | max response (HEK293) 2.17% | outcome (HaCat [1]) | max response (KB-3-1) -1.99% | max response (NIH3T3) -3.14% | outcome (HACAT [2]) | Potency (C33A) | Potency (CAOV3) | outcome (CASKI) | Potency (Es-2) | Potency (HeLa) | Potency (Hek293T) | Potency (JEG-3) | Potency (OV90)

CC(=O)OC/C(=C/C(=O)O)CC[C@@H]1C(C)=CC(=O)[C@@H]2C(C)(C)CCC[C@@]12C
inactive: outcome (CRL-7250) | max response (HEK293) -0.879% | outcome (HaCat [1]) | max response (KB-3-1) -6.11% | outcome (NIH3T3) | outcome (HACAT [2]) | Potency (C33A) | Potency (CAOV3) | outcome (CASKI) | Potency (Es-2) | Potency (HeLa) | Potency (Hek293T) | Potency (JEG-3) | Potency (OV90)

N=C(N)c1ccc2nc(-c3cc(CC(=O)NC(CC(=O)O)C(=O)O)cc(-c4cc(S(N)(=O)=O)ccc4O)c3O)[nH]c2c1 (configuration not stated)
inactive: max response (CRL-7250) -1.88% | max response (HEK293) 1.8% | outcome (HaCat [1]) | outcome (KB-3-1) | max response (NIH3T3) -8.69% | outcome (HACAT [2]) | Potency (C33A) | Potency (CAOV3) | outcome (CASKI) | Potency (Es-2) | Potency (HeLa) | Potency (Hek293T) | Potency (JEG-3) | Potency (OV90)

CC1C2=CC(=O)OC2(O)CC2C1C(OC(=O)c1ccccc1)C(OC(=O)c1ccccc1)C1(O)C2(C)CCC(O)C1(C)C(=O)O (configuration not stated)
inactive: max response (CRL-7250) -2.75% | max response (HEK293) 3.81% | outcome (HaCat [1]) | max response (KB-3-1) -1.08% | max response (NIH3T3) -2.68% | outcome (HACAT [2]) inactive [at 17.4 µM] | Potency (C33A) | Potency (CAOV3) | outcome (CASKI) | Potency (Es-2) | Potency (HeLa) | Potency (Hek293T) | Potency (JEG-3) | Potency (OV90)

COC(=O)[C@@H](NC(=O)[C@H](CC(C)C)NC(=O)N(Cc1ccccc1)C[C@@H](O)[C@H](Cc1ccccc1)NC(=O)OC(C)(C)C)C(C)C
inactive: outcome (CRL-7250) | max response (HEK293) 0.117% | outcome (HaCat [1]) | max response (KB-3-1) -5.6% | max response (NIH3T3) -6.39% | outcome (HACAT [2]) inactive [at 9.27 µM] | activity change, negative = cytotoxicity (C33A) 9.01% [at 11.6 µM] | activity change, negative = cytotoxicity (CAOV3) -0.568% [at 11.6 µM] | activity change, negative = cytotoxicity (CASKI) 1.08% [at 11.6 µM] | activity change, negative = cytotoxicity (Es-2) 0.55% [at 11.6 µM] | activity change, negative = cytotoxicity (HeLa) 4.24% [at 11.6 µM] | activity change, negative = cytotoxicity (Hek293T) -2.96% [at 11.6 µM] | activity change, negative = cytotoxicity (JEG-3) -2.99% [at 11.6 µM] | activity change, negative = cytotoxicity (OV90) -5.58% [at 11.6 µM]

CCC12CCCN3CCc4c(n(c5ccccc45)C(O)C1)C32 (configuration not stated)
inactive: max response (CRL-7250) -2.83% | max response (HEK293) -7.92% | outcome (HaCat [1]) | outcome (KB-3-1) | max response (NIH3T3) -1.2% | outcome (HACAT [2]) | Potency (C33A) | Potency (CAOV3) | outcome (CASKI) | Potency (Es-2) | Potency (HeLa) | Potency (Hek293T) | Potency (JEG-3) | Potency (OV90)
